Measured values from PubChem BioAssay AID1159580 (chemical genetic matrix, 2015).
Values joined by “and” are separate entries in the source; they are usually repeats but may differ in a detail not shown here. Equal entries are not always repeated. Hit rate of the full screen: of about 5,500 compounds, about 2,000 (36%) were called active. Not shown: some 18% with an inconclusive outcome. No stated cut-off is given here; in the data, active means normalized growth mostly below about 0.91 (no sharp cut-off); inconclusive means no clear call, values can overlap the other calls; inactive means mostly above about 0.92. This is one part of the list.

Test: chemical genetic growth profiling, strain panel (AID 1159580);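 further: tested at 20 µM; growth read once vehicle control cultures reached saturation at 30 °C; 1 = growth at the plate median or of vehicle wells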
Settings: S. cerevisiae deletion strains, growth OD

Measured: normalized growth

NCCCNCCSP(=O)(O)O
inactive: locus YAL013W, strain DEP1, stronger effect = lower value 0.988 and 1.01 | locus YAL021C, strain ccr4, stronger effect = lower value 0.985 | locus YAL026C, strain drs2, stronger effect = lower value 0.976 | locus YAL030W, strain snc1, stronger effect = lower value 0.968 | locus YAL040C, strain CLN3, stronger effect = lower value 1 | locus YBL061C, strain skt5, stronger effect = lower value 0.97 | locus YBR009C, strain hhf1, stronger effect = lower value 0.988 | locus YBR021W, strain FUR4, stronger effect = lower value 0.967 | locus YBR023C, strain chs3, stronger effect = lower value 0.976 | locus YBR171W, strain sec66, stronger effect = lower value 0.96 | locus YBR229C, strain ROT2, stronger effect = lower value 1 | locus YBR231C, strain swc5, stronger effect = lower value 0.975 | locus YBR279W, strain paf1, stronger effect = lower value 0.995 | locus YCL011C, strain gbp2, stronger effect = lower value 0.957 | locus YCL016C, strain dcc1, stronger effect = lower value 0.982 | locus YCL029C, strain bik1, stronger effect = lower value 0.988 | locus YCL061C, strain MRC1, stronger effect = lower value 0.983 | locus YCL069W, strain vba3, stronger effect = lower value 0.994 | locus YCR088W, strain abp1, stronger effect = lower value 0.982 | locus YDL005C, strain med2, stronger effect = lower value 0.969 | locus YDL035C, strain GPR1, stronger effect = lower value 0.994 | locus YDL040C, strain nat1, stronger effect = lower value 0.987 | locus YDL074C, strain BRE1, stronger effect = lower value 0.993 | locus YDL101C, strain DUN1, stronger effect = lower value 0.984 | locus YDL134C, strain PPH21, stronger effect = lower value 0.994 | locus YDL185W, strain tfp1, stronger effect = lower value 0.944 | locus YDL192W, strain arf1, stronger effect = lower value 0.986 | locus YDR001C, strain nth1, stronger effect = lower value 0.977 | locus YDR069C, strain doa4, stronger effect = lower value 0.968 | locus YDR101C, strain arx1, stronger effect = lower value 1 | locus YDR137W, strain rgp1, stronger effect = lower value 0.968 | locus YDR150W, strain NUM1, stronger effect = lower value 0.949 | locus YDR159W, strain sac3, stronger effect = lower value 0.98 | locus YDR162C, strain NBP2, stronger effect = lower value 0.992 | locus YDR195W, strain ref2 0.989 | locus YDR297W, strain sur2, stronger effect = lower value 0.983 | locus YDR318W, strain mcm21, stronger effect = lower value 0.986 | locus YDR334W, strain swr1, stronger effect = lower value 0.933 | locus YDR335W, strain msn5, stronger effect = lower value 0.981 | locus YDR388W, stronger effect = lower value 1 | locus YDR392W, strain spt3, stronger effect = lower value 0.927 | locus YDR502C, strain sam2, stronger effect = lower value 0.993 | locus YEL003W, strain gim4, stronger effect = lower value 0.988 | locus YEL037C, strain rad23, stronger effect = lower value 0.981 | locus YEL061C, strain CIN8 (second series), stronger effect = lower value 0.972 | locus YEL061C, strain CIN8, stronger effect = lower value 0.998 | locus YER002W, strain NOP16, stronger effect = lower value 0.997 | locus YER015W, strain faa2, stronger effect = lower value 0.973 | locus YER016W, strain bim1, stronger effect = lower value 0.991 | locus YER110C, stronger effect = lower value 0.989 | locus YER111C, strain swi4, stronger effect = lower value 0.988 | locus YER155C, strain BEM2 (second series), stronger effect = lower value 0.983 | locus YER155C, strain BEM2, stronger effect = lower value 0.942 | locus YER167W, strain BCK2, stronger effect = lower value 0.991 | locus YFR010W, strain ubp6, stronger effect = lower value 0.957 | locus YGL078C, strain dbp3, stronger effect = lower value 0.987 | locus YGL086W, strain mad1, stronger effect = lower value 0.978 | locus YGL167C, strain pmr1, stronger effect = lower value 0.976 | locus YGL173C, strain kem1, stronger effect = lower value 0.944 | locus YGL227W, strain vid30, stronger effect = lower value 0.974 | locus YGL240W, strain doc1, stronger effect = lower value 0.984 | locus YGL248W, strain PDE1, stronger effect = lower value 1 | locus YGL253W, strain hxk2, stronger effect = lower value 0.989 | locus YGR078C, strain PAC10, stronger effect = lower value 0.984 | locus YGR135W, strain pre9, stronger effect = lower value 0.984 | locus YGR229C, strain SMI1, stronger effect = lower value 0.964 | locus YGR252W, strain gcn5, stronger effect = lower value 0.978 | locus YHR013C, strain ard1, stronger effect = lower value 0.981 | locus YHR027C, strain rpn1, stronger effect = lower value 0.959 | locus YHR030C, strain SLT2, stronger effect = lower value 0.993 | locus YHR079C, strain IRE1 (second series), stronger effect = lower value 0.991 | locus YHR094C, strain hxt1, stronger effect = lower value 0.979 | locus YHR129C, strain ARP1, stronger effect = lower value 0.999 | locus YHR142W, strain chs7, stronger effect = lower value 0.936 | locus YHR200W, strain rpn10, stronger effect = lower value 0.983 | locus YIL066C, strain RNR3, stronger effect = lower value 0.995 | locus YIL073C, strain SPO22, stronger effect = lower value 0.941 | locus YIL125W, strain kgd1, stronger effect = lower value 1 | locus YIR030C, strain dcg1, stronger effect = lower value 0.998 | locus YJL092W, strain hpr5, stronger effect = lower value 0.979 | locus YJL095W, strain BCK1 (second series), stronger effect = lower value 0.983 | locus YJL095W, strain BCK1, stronger effect = lower value 1.02 | locus YJL115W, strain asf1, stronger effect = lower value 0.955 | locus YJL129C, strain trk1, stronger effect = lower value 1 | locus YJL134W, strain LCB3, stronger effect = lower value 0.989 | locus YJL154C, strain vps35, stronger effect = lower value 0.972 | locus YJL164C, strain tpk1, stronger effect = lower value 0.992 | locus YJL166W, strain qcr8, stronger effect = lower value 0.956 | locus YJL168C, strain set2, stronger effect = lower value 1 | locus YJL187C, strain SWE1 (second series), stronger effect = lower value 0.99 | locus YJL187C, strain SWE1, stronger effect = lower value 0.982 | locus YJR043C, strain POL32, stronger effect = lower value 0.994
